Source: PubChem
KCNQ2 enhance – KCNQ2 (rat) channel potentiation; B-score at 10 µM; hit rate 0.54% among 310,000; CHO-K1 KCNQ2, FluxOR thallium flux fluorescence; hits give high values;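 active = fluorescence ratio B-score at least 3 SD of library B-scores, with initial fluorescence B-score within 3 of them, cut at about 5.3 in these data; same plate scores as AID 2156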;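 also: B-score of peak minus minimum over baseline fluorescence ratio after K+ and Tl+ stimulus; positive B-score means potentiation of KCNQ2 with more thallium influx and brighter signal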
KCNQ2 block – KCNQ2 (rat) channel inhibition; O88943; CHO-K1 KCNQ2, FluxOR thallium flux, 20 min; hits give low values; B-score at 10 µM; hit rate 1.1% among 310,000;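 active = fluorescence ratio B-score at most minus 3 library SDs, with starting brightness B-score within 2 library SDs, cut at about -5.5 in these data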
Kir21 confirm – confirmation of mouse Kir2.1 potassium channel inhibitors; Kir2.1-expressing cells, FluxOR thallium flux fluorescence; hits give low values; shares compounds with KCNQ2 enhance; hit rate 41% among 2,300; Tl flux remaining, % of negative control (hits give low values), % at 10 µM;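 active = Primary-screen hit whose thallium flux fell at least 3 control SD below untreated wells in both duplicates, with normal baseline fluorescence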;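 also: 0% = blank wells without stimulus and 100% = stimulated no-compound controls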
HEK293 ctr – alters thallium flux in parental HEK293 cells, Kir2.1 counter-screen; shares compounds with KCNQ2 enhance; FluxOR thallium flux fluorescence; 0% = unstimulated blank wells; FluxOR signal as % of negative control (100 = no effect), % at 10 µM; hit rate 19% among 2,300; AID 2105;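 active = dye signal at least 3 control SD above or below untreated wells in both duplicates, raw fluorescence within 3, either direction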;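 also: percent is based on the flux ratio of peak minus minimum fluorescence over baseline F0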
CHO-K1 ctr – parental CHO-K1 activity in KCNQ2 potentiator counter-screen; activity increase over 3SD of controls, % at 10 µM; parental CHO-K1 cells, FluxOR thallium flux fluorescence; zero = vehicle mean+3SD, 100% = vehicle-minus-blank window; hit rate 43% among 1,200; shares compounds with KCNQ2 enhance; AID 2282;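 active = signal rise of at least 3 SD above the untreated control mean, in both duplicate wells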;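 also: counter screen of KCNQ2 potentiator hits so any rise reflects channel-independent effects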
KCNQ1 pot spec – tests whether KCNQ2 potentiators also act on human KCNQ1 | shares compounds with KCNQ2 enhance | CHO KCNQ1 stable, FluxOR thallium flux fluorescence; beyond 3SD, as % of vehicle-control signal | activation over 3SD threshold, % at 10 µM | hit rate 28% among 1,200 | AID 2283;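 active = fluorescence ratio rise of at least 3 SD of vehicle wells above their mean, in both replicate wells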;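 also: 0% = vehicle mean plus 3 SD and 100% = vehicle minus unstimulated blank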
KCNQ2 pot conf – confirmation of rat KCNQ2 potassium channel potentiators; shares compounds with KCNQ2 enhance; hit rate 68% among 1,200; potentiation, less the hit threshold, % at 10 µM; CHO-KCNQ2 cells, FluxOR thallium flux fluorescence;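 active = fluorescence ratio rising 3 SD or more over the vehicle control mean in both replicates, plus primary screen hit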;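 also: peak minus minimum thallium fluorescence divided by baseline after K/Tl stimulus; 0% = vehicle mean plus 3 SD and 100% = vehicle minus unstimulated blank difference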
Kir2-1 sel – tests whether KCNQ2 potentiators also affect mouse Kir2.1. AID 2345. hit rate 2% among 1,200. HEK293 Kir2.1, FluxOR thallium flux fluorescence. shares compounds with KCNQ2 enhance. activity over 3SD threshold, % at 10 µM;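 active = fluorescence ratio rise of at least 3 SD above the vehicle-control mean, seen in both replicates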;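 also: 0% = vehicle mean plus 3 SD and 100% = vehicle minus no-stimulus blank window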
KCNQ2 W236L pot – potentiates the retigabine-insensitive rat KCNQ2 W236L mutant channel; shares compounds with KCNQ2 enhance; CHO KCNQ2-W236L, automated patch clamp current; current increase over 3SD of negative controls (%), hits give high values, % at 25 µM; hit rate 10% among 940; AID 2558;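 active = current increase at least 3 SD of the untreated controls above them in both duplicate recordings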
Target sequence (O88943 whole entry W236L, looked up): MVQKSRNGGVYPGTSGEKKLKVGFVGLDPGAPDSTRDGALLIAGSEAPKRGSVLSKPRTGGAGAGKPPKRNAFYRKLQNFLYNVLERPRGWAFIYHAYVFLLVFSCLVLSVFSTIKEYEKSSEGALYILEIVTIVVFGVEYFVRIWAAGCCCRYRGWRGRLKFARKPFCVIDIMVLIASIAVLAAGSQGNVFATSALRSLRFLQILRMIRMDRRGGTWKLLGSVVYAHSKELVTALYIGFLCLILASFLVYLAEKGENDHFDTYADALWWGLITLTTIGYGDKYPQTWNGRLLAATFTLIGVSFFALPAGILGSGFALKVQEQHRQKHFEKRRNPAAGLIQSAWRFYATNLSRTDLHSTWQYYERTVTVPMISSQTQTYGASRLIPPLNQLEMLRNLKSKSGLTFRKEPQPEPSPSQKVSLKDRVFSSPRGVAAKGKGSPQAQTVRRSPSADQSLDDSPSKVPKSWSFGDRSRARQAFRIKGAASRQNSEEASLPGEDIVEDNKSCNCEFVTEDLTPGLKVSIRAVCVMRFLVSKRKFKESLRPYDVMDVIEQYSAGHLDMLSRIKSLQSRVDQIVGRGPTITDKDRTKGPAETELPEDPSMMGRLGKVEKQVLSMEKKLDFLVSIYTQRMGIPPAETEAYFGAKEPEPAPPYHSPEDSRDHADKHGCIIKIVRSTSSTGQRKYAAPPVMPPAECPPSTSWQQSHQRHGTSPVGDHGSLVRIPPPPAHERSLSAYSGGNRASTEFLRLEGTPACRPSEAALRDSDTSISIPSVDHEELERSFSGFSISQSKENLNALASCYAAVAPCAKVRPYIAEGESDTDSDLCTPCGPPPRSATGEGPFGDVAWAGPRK
The depositor's hits bear a star; i = inactive; . = not tested or not shown. Shown are actives, neighbours in structure and some others; about 1.6% of the full set was active somewhere.

SMILES	KCNQ2 enhance	KCNQ2 block	Kir21 confirm	HEK293 ctr	others
CCOc1ccccc1NC(=O)C1CCCN(S(=O)(=O)c2ccc3c(c2)C(C)(C)C(=O)N3C)C1 (centres undefined)	.	i	.	.
Cc1nnsc1S(=O)c1ccccc1Cl (centres undefined)	.	i	.	.
CC(C)Cn1c(N)c(C(=O)COC(=O)Cc2cccc(C(F)(F)F)c2)c(=O)n(C)c1=O	.	i	.	.
COc1cc(CN2CCN(C(c3ccccc3)c3ccccc3)CC2)cc(OC)c1OC	.	i	.	.
CCC(=NCc1ccco1)c1c(C(F)(F)F)[nH]n(-c2nc3ccccc3s2)c1=O	7.83*	i	i	i	CHO-K1 ctr=-6.8;KCNQ1 pot spec=-11.8;KCNQ2 pot conf=-19.3;Kir2-1 sel=-37.6
Cc1ccc(Cl)cc1N(CC(=O)NCc1ccccc1)S(C)(=O)=O	1.27	i	.	.
O=C1ON=C(c2ccccc2)/C1=C/c1ccc(O)c(O)c1	6.82*	i	70.5%*	i	CHO-K1 ctr=-3.8;KCNQ1 pot spec=-5.6;KCNQ2 pot conf=-1.3;Kir2-1 sel=-70.9;KCNQ2 W236L pot=i
Cc1ccc(C(C)C)c(OCCOCCN2CCNCC2)c1	.	i	.	.
Cc1ccccc1NC(=O)c1cccc2c1C(=O)N(C1CCCCC1)C2	.	i	.	.
COCCNC(=O)c1onc(CSc2ccccc2)c1C(=O)NCCOC	1.3	i	.	.
C=CCN(CC=C)C(=S)NC(=O)c1ccc(OC)c(Br)c1	7.23*	i	i	336.5%*	CHO-K1 ctr=1.9*;KCNQ1 pot spec=19.7*;KCNQ2 pot conf=20.1*;Kir2-1 sel=-25.4;KCNQ2 W236L pot=i
CCn1c(SCc2cccc(C)c2)nnc1-c1ccccc1	.	i	57.0%*	i
CN(C)C1C(=O)c2ccccc2C1=O	1.1	i	.	.
COc1ccc(S(=O)(=O)NCCSCc2ccco2)cc1Cl	0.75	i	58.0%*	i
COc1nnc(-c2ccc(N3CCOCC3)c(NC(=O)C3CCCCC3)c2)c2ccccc12	.	i	.	.
CCCCCCCCC[n+]1cccc2c3ccccc3ccc21	.	i	6.5%*	i
Cc1ccc(C(=O)Sc2cccccc2=O)cc1	11.2*	i	.	.	CHO-K1 ctr=-11.7;KCNQ1 pot spec=-20.7;KCNQ2 pot conf=84.7*;Kir2-1 sel=-45.6;KCNQ2 W236L pot=i
C#CCn1c(=NC(=O)CSC(C)=O)sc2cc(F)ccc21	20.3*	i	i	i	CHO-K1 ctr=-4.8;KCNQ1 pot spec=-20.9;KCNQ2 pot conf=62.3*;Kir2-1 sel=-33.8;KCNQ2 W236L pot=36.2%*
CSc1nsc(NC(=O)OCc2ccc(Cl)cc2)n1	5.85*	i	i	i	CHO-K1 ctr=88.9*;KCNQ1 pot spec=-21.8;KCNQ2 pot conf=-17.5;Kir2-1 sel=-19.6
NC(=O)CSc1nc2ccccc2c(=O)n1Cc1ccco1	.	i	.	.
CCC(=O)Nc1ccccc1C(=O)C(=O)Nc1ccccc1	0.77	i	.	.
CCOCCc1nnc(NC(=O)C2CC(=O)N(CCc3ccc(F)cc3)C2)s1 (centres undefined)	.	i	.	.
Cc1cc(Br)ccc1OCC(=O)NNC(=O)c1cnccn1	.	i	.	.
O=C(Cn1nnc(-c2ccccc2F)n1)NCc1ccco1	.	i	.	.
C=CCn1c(N)cc(=O)nc1SCC(=O)Nc1ccc(C(=O)OCC)cc1	.	i	.	.
SMILES	KCNQ2 enhance	KCNQ2 block	Kir21 confirm	HEK293 ctr	others
COc1ccc(CCNC(=O)C(C)OC(=O)c2nsc(Cl)c2Cl)cc1OC (centres undefined)	0.46	i	.	.
CN(NS(=O)(=O)c1ccc(Cl)cc1)c1ncc(C(F)(F)F)cc1Cl	3.35	i	57.5%*	i
O=C(COc1ccc(Cl)cc1Cl)NC(=O)N1CCCCC1	.	i	.	.
CCOC(=O)N1CCN(C(=O)C(=O)NN)CC1	0.74	i	.	.
O=C1NC(c2ccccc2)=C(c2nc3ccccc3s2)C(c2ccc(O)cc2)N1 (centres undefined)	15*	i	i	i	CHO-K1 ctr=-20.4;KCNQ1 pot spec=-0.7;KCNQ2 pot conf=10.9*;Kir2-1 sel=-32.9;KCNQ2 W236L pot=i
O=C(CN1c2ccccc2S(=O)(=O)c2ccccc21)Nc1ccccc1F	.	i	.	.
OCC[C@@H]1C[C@@H](O)[C@H](O)[C@]2(Cc3ccccc3O2)O1	.	i	.	.
NS(=O)(=O)c1ccc(CNC(=O)Cc2ccc(S(=O)(=O)N3CCOCC3)s2)cc1	1.34	i	.	.
Cc1ccc(N2CC(C(=O)Nc3ccc(S(=O)(=O)Nc4ncccn4)cc3)CC2=O)cc1C (centres undefined)	1.28	i	.	.
CCCCn1c(N)c(N(CC(C)C)C(=O)c2cc(S(=O)(=O)N3CCCCC3)ccc2C)c(=O)[nH]c1=O	0.71	i	.	.
N#Cc1c(OCC(=O)c2ccccc2)nc2c(c1-c1ccco1)CCc1ccccc1-2	19.6*	i	i	145.0%*	CHO-K1 ctr=2.2*;KCNQ1 pot spec=-3.2;KCNQ2 pot conf=41.6*;Kir2-1 sel=-36.7;KCNQ2 W236L pot=i
CCN(CC)Cc1c(C(=O)N2CCc3ccccc3C2)nc2ccc(Cl)cn12	0.64	i	.	.
CCOc1ccccc1/C=C(/NC(=O)c1ccccc1)C(=O)NC(C)c1ccccc1 (centres undefined)	.	i	.	.
Cc1ccc(C)c(COc2coc(CN3CCN(C(=O)c4ccco4)CC3)cc2=O)c1	.	i	.	.
CC1CCN(CCCOc2ccc(Br)cc2Cl)CC1	.	i	38.5%*	i
O=C(NC(=S)Nc1ccccc1)c1csnn1	18.1*	i	i	487.0%*	CHO-K1 ctr=-18.0;KCNQ1 pot spec=-12.7;KCNQ2 pot conf=73.3*;Kir2-1 sel=-4.7;KCNQ2 W236L pot=i
CSCc1ccc(C(=O)N2CCCC(Nc3ccc(F)cc3)C2)o1 (centres undefined)	.	i	50.5%*	i
NC(=O)COC(=O)c1oc2ccccc2c1CSc1ccc(Cl)cc1	.	i	.	.
CCc1ccc2c(c1)C(NC(C)=O)C(=O)N2CCN1CCOCC1 (centres undefined)	.	i	.	.
Cc1cc(C)c(C(=O)C2OC(=O)C(C)(C)C(=O)C2(C)C)c(C)c1 (centres undefined)	10*	i	i	i	CHO-K1 ctr=6.5*;KCNQ1 pot spec=-15.5;KCNQ2 pot conf=2.7*;Kir2-1 sel=-39.8;KCNQ2 W236L pot=i
Cc1ccc(C)c(OCC(O)CN2CCC(Cc3ccccc3)CC2)c1 (centres undefined)	.	i	49.0%*	i
